# Test results reported in PubChem BioAssay (NCI).
# The panel holds about 79,000 compounds, 15% with a hit somewhere; the sample as a whole holds those more often. A number with no mark means an inactive call. Activity calls are given as the source filed them. Rule as the data show it: active = growth inhibition above about 70%; inactive = the rest.
# Assays:
# [1] = NCI Yeast Anticancer Drug Screen. Data for the rad50 strain (AID 155);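 also: 0% = growth of vehicle-only cultures of the same strain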; details: S. cerevisiae rad50 strain growth inhibition, active compounds read high
# Outline: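 Vehicle-treated cultures provide the reference for the growth inhibition reported for compound-exposed, repair-deficient yeast.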
# [2] = NCI Yeast Anticancer Drug Screen. Data for the mec2-1 strain (AID 157); details: S. cerevisiae mec2-1 strain, active compounds read high
# Outline: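 Strain: mec2-1 (DNA repair/cell cycle alteration). Compound exposure, then growth measured; inhibition expressed relative to vehicle.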
# [3] = NCI Yeast Anticancer Drug Screen. Data for the sgs1 mgt1 strain (AID 161);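 also: 0% = growth of cultures given vehicle only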; details: S. cerevisiae sgs1 mgt1 strain, active compounds read high
# Outline: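 Mutant yeast exposed to compound; growth scored against vehicle-only wells.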
# [4] = NCI Yeast Anticancer Drug Screen. Data for the cln2 rad14 strain (AID 165);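 also: 0% = growth equal to vehicle treated cultures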; details: S. cerevisiae cln2 rad14 strain, active compounds read high
# Outline: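 Compounds are applied to the cln2 rad14 yeast strain, and growth is then compared with that of vehicle-treated cultures to give inhibition.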
# [5] = NCI Yeast Anticancer Drug Screen. Data for the bub3 strain (AID 167); details: S. cerevisiae bub3 mutant strain, active compounds read high
# Outline: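 Mutant yeast screening strain plus compound; vehicle-treated cultures serve as the 0% inhibition reference.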
# [6] = NCI Yeast Anticancer Drug Screen. Data for the mlh1 rad18 strain (AID 175); details: S. cerevisiae mlh1 rad18 strain growth inhibition, active compounds read high
# Outline: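 Read-out is yeast growth inhibition, calculated against vehicle-only controls. The compound was applied to a strain engineered with DNA damage repair alterations.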
# [7] = at 5.0 µM (retest, dose inferred, filed as 0.5)
# [8] = at 50.0 µM (retest, dose inferred, filed as 5.0)
SMILES,"growth inhibition [1, 7]","growth inhibition [1, 8]",growth inhibition ([1]; at 50.0 µM),"growth inhibition [2, 7]","growth inhibition [2, 8]",growth inhibition ([2]; at 50.0 µM),"growth inhibition [3, 7]","growth inhibition [3, 8]",growth inhibition ([3]; at 50.0 µM),"growth inhibition [4, 7]","growth inhibition [4, 8]",growth inhibition ([4]; at 50.0 µM),"growth inhibition [5, 7]","growth inhibition [5, 8]",growth inhibition ([5]; at 50.0 µM),"growth inhibition [6, 7]","growth inhibition [6, 8]",growth inhibition ([6]; at 50.0 µM)
COc1ccc2c(c1)CCc1c(-c3noc4c3CCc3cc(OC)ccc3-4)noc1-2,-7%,-15%,9.65%,5%,19%,19%,4%,-2%,-0.9%,11%,9%,53.5%,-2%,2%,-7.75%,-2%,10%,54.2%
O=C(NCc1ccccc1)C1C(=O)N(Cc2ccccc2)C(=O)/C1=N/O (configuration not stated),-16%,-1%,-17.1%,2%,1%,16.8%,-14%,-22%,35.2%,-4%,-1%,-22.5%,2%,-1%,31.6%,-2%,-3%,12.8%
COc1cccc(NC(=S)NC2CC(C)CC(C)(C)C2)c1 (configuration not stated),24%,94% (active),86.5% (active),-11%,85% (active),89.3% (active),-1%,94% (active),89.8% (active),30%,90% (active),86.2% (active),8%,93% (active),89.2% (active),-7%,93% (active),84.8% (active)
CSC(=N)N1N=C2/C(=C/c3ccccc3)CCC[C@H]2[C@H]1c1ccccc1,-17%,-14%,21.4%,-7%,-2%,-6.7%,-13%,13%,40.7%,-35%,5%,-14.8%,-3%,5%,4.45%,-10%,29%,27.9%
CC(C)C(=O)c1ccc([N+](=O)[O-])o1,2%,97% (active),98.8% (active),11%,97% (active),99% (active),8%,96% (active),97.7% (active),-3%,99% (active),97.3% (active),1%,97% (active),99.1% (active),6%,98% (active),98.5% (active)
O=C1c2cc(F)ccc2-c2c(F)cc(F)c(F)c21,8%,7%,82.3% (active),6%,5%,55.9%,2%,4%,41%,3%,-6%,34.9%,-7%,-14%,5.95%,4%,7%,46.8%
CCCN(CCC)C(=O)c1cccc2ccccc12,3%,7%,6.8%,4%,6%,-19.1%,1%,9%,44.5%,3%,22%,-1.9%,6%,28%,27.2%,6%,7%,7.5%
CC(C)(C)OC(=O)N(CCCCNC(=O)OCc1ccccc1)CCCNC(=O)OCc1ccccc1,9%,9%,23.1%,7%,-4%,14.8%,-19%,-3%,-1.15%,0%,18%,-0.85%,2%,-1%,-13.4%,9%,9%,-57.7%
CCOC(=O)C(/C=N\C(=S)Nc1c(CC)cccc1C(C)(C)C)=C(/O)c1ccccc1,7%,61%,51.5%,0%,46%,49%,17%,35%,64.5%,-13%,43%,67.2%,-8%,73% (active),55.6%,4%,48%,63%
Cc1cc(Cl)cc2c1OCN(C)C2,0%,93% (active),99% (active),1%,96% (active),99.2% (active),1%,97% (active),98.8% (active),-6%,96% (active),99.3% (active),-5%,94% (active),99% (active),0%,94% (active),99.5% (active)
O=C(Nc1cc(Cl)cc(Cl)c1)C(F)(F)F,27%,98% (active),83.9% (active),34%,100% (active),87.5% (active),37%,99% (active),96.4% (active),9%,99% (active),92.4% (active),96% (active),99% (active),85% (active),59%,99% (active),97.4% (active)
Cc1nc(C(N)=S)sc1C(=O)C/C(=N/N)C(=O)Nc1cccc(Cl)c1C,8%,24%,26.1%,-5%,14%,29.6%,-7%,23%,-4.95%,-28%,-15%,-15.2%,5%,23%,6.25%,11%,7%,37.1%
O=C(Nc1cccc(C(F)(F)F)c1)c1cc(Br)cc(Br)c1O,38%,87% (active),83.2% (active),37%,80% (active),62.6%,44%,85% (active),77% (active),45%,75% (active),67.5%,44%,83% (active),69.3%,52%,95% (active),64.1%
CCCCCC(C)NCCOC(=O)c1ccccc1 (configuration not stated),3%,78% (active),50.8%,-13%,82% (active),-10.7%,-8%,79% (active),59.4%,0%,26%,67.2%,3%,84% (active),75.5% (active),18%,89% (active),40.5%
OCCN1c2ccccc2Sc2ccc(Cl)cc21,-1%,97% (active),89.3% (active),-18%,98% (active),92% (active),-14%,40%,90.8% (active),30%,98% (active),86.8% (active),1%,97% (active),91.3% (active),12%,98% (active),88.5% (active)
COc1ccc(C(=O)C(c2ccc(OC)cc2)C2(O)C(=O)Nc3c(Cl)cc(Cl)cc32)cc1 (configuration not stated),37%,37%,91% (active),-20%,-20%,92.3% (active),8%,8%,90% (active),25%,25%,90.9% (active),-6%,-6%,90.7% (active),-18%,-18%,90.7% (active)
c1ccc([Si](C[CH2][Sn]([c]2ccccc2)([c]2ccccc2)[c]2ccccc2)(c2ccccc2)c2ccc([Si](C[CH2][Sn]([c]3ccccc3)([c]3ccccc3)[c]3ccccc3)(c3ccccc3)c3ccccc3)cc2)cc1,99% (active),98% (active),77.3% (active),99% (active),99% (active),89.5% (active),100% (active),98% (active),71.9% (active),99% (active),98% (active),83.8% (active),99% (active),98% (active),97.6% (active),99% (active),98% (active),73.1% (active)
Cc1ccc2nn(-c3ccc(O)cc3)nc2c1,11%,45%,50.3%,16%,42%,22.6%,7%,38%,27%,6%,39%,29.3%,28%,69%,74.5% (active),12%,50%,74.2% (active)
CS(=O)(=O)OCCN(CCOS(C)(=O)=O)c1ccc(N=Nc2ccccc2)cc1,32%,82% (active),57.7%,15%,73% (active),45%,52%,88% (active),46%,45%,96% (active),49.8%,56%,84% (active),39.5%,22%,69%,76.8% (active)
